Inconclusive results are not listed. The source made the active and inactive calls. Unless noted, calls come from the whole dose curve; as a rule, active = well fitted curve in the direction sought with a large enough effect; inconclusive = small, poorly fitted or top-dose-only effect, or another doubt; inactive = no such curve, though single readings can be large; an effect the other way counts as inactive or inconclusive.
Experiments:
[1] = Cell Viability - BJ (AID 421; calls by dose curve;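 note: potency is the fitted concentration of half-maximal effect; cells exposed to compound for 40 hours at 37 °C before readout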); settings: BJ fibroblast viability, qHTS
Summary of the method: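 Cytotoxicity in human BJ foreskin fibroblasts is scored as loss of cellular ATP after a 40-hour exposure, measured by luciferase luminescence. Controls are DMSO and 100 uM tamoxifen.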

[2] = Cell Viability - Jurkat (AID 426;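 active = dose-dependent loss of cell ATP signal giving a full or clear fitted curve, ranked by lower potency value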; note: potency is the fitted concentration of half-maximal effect); settings: qHTS
Summary of the method: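 Seed 5000 Jurkat E6-1 cells/well; add compound; incubate 40 hr at 37 °C; add CellTiter-Glo; wait 20 min at room temperature; read luminescence. Fit concentration-response with Hill equation for AC50.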

[3] = Cell Viability - Hek293 (AID 427;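 active = compounds whose dose-response curve shows a full or clear partial loss of cell viability, called from curve shape rather than a numeric limit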;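 note: potency is the fitted concentration of half-maximal effect; cells exposed to compound for 40 hours at 37 °C before reading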); settings: qHTS
Summary of the method: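 qHTS, human embryonic kidney (adenovirus-transformed) cells; 40 hr cpd, 37 °C; CellTiter-Glo ATP luminescence. Norm: DMSO = 0, 100 uM tamoxifen = 100% inhibition. Hill-fit AC50.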

[4] = Cell Viability - HepG2 (AID 433; calls by dose curve;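 note: potency is the fitted concentration of half-maximal effect; potency for ATP loss meaning cytotoxicity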); settings: qHTS
Summary of the method: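 HepG2 cells, 1500 per well, treated 40 hr at 37 °C in complete medium; viability from intracellular ATP by CellTiter-Glo luminescence. Normalized to DMSO and 100 uM tamoxifen; AC50 from Hill fit of qHTS concentration-response.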

[5] = Cell Viability - MRC5 (AID 434; calls by dose curve;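 note: potency is the fitted concentration of half-maximal effect; potency reflects cytotoxicity seen as loss of intracellular ATP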); settings: MRC5 lung fibroblast viability, qHTS
Summary of the method: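 MRC5 normal human lung fibroblasts, 1500 cells/well, exposed to compound for 40 hr at 37 C. Cellular ATP was read by CellTiter-Glo luminescence; data normalized to DMSO and 100 uM tamoxifen, with AC50 from Hill fits.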

[6] = Cell Viability - SK-N-SH (AID 435; calls by dose curve;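 note: potency is the fitted concentration of half-maximal effect; compound exposure lasted 40 h at 37 °C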); settings: SK-N-SH neuroblastoma cell viability qHTS
Summary of the method: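 SK-N-SH neuroblastoma cells (1500/well) treated 40 h at 37 °C in complete medium; viability read as cellular ATP by CellTiter-Glo luminescence. Normalized to DMSO and 100 uM tamoxifen; AC50 from Hill fits of qHTS concentration-response.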

[7] = target: Mitogen-activated protein kinase 10 (Mus musculus) (UniProt Q61831); assay: JNK3 AlphaScreen Assay (AID 530; active = well fitted curve in either direction with a large enough effect, not every such curve was filed as active;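 note: kinase came from lysate of stimulated human HepG2 cells; signal reports phosphorylation of biotinylated GST-cJun 1-79 at Ser73 with 10 µM ATP; % is set by controls: 0 for no effect and ±100 for the full control effect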); settings: JNK3 lysate, c-Jun phosphorylation; series mostly up to 57.1 µM
Summary of the method: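 qHTS format: compounds tested as titrations against IL-1beta/TNF-alpha-activated HepG2 lysate JNK3 with biotin-GST-cJun substrate and 10 uM ATP at room temperature. Loss of anti-phospho-cJun AlphaScreen signal indicates inhibition.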

[8] = Cell Viability - N2a (AID 540); settings: N2a mouse neuroblastoma cell viability; activity change, negative = cytotoxicity: at 92.2 µM (top of the series);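 note: plate controls were DMSO alone for no effect and tamoxifen control for full effect; nearly all actives have a fitted effect of over 45% in size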
Summary of the method: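 First, 1500 N2a cells per well incubate 5 hr at 37 °C; next, compounds are added and incubated 40 hr at 37 °C; finally CellTiter-Glo is added and luminescence read after 20 min, with AC50 derived by Hill modeling.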

[9] = Cell Viability - NIH 3T3 (AID 541); settings: NIH 3T3 cell viability, qHTS; activity change, negative = cytotoxicity: at 92.2 µM (top of the series);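 note: plate controls were DMSO alone for no effect and tamoxifen positive control for full effect; nearly all actives have a fitted effect of over 25% in size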
Summary of the method: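 AC50 values reflect concentration-dependent loss of intracellular ATP in NIH 3T3 cells after 40 hr treatment in complete culture medium, quantified by luciferase-based luminescence.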

[10] = Cell Viability - HUV-EC-C (AID 542); settings: HUV-EC-C endothelial cell viability, qHTS; series mostly up to 92.2 µM; note: % is set by controls: 0 for no effect and ±100 for the full control effect; nearly all actives have a fitted effect of over 35% in size
Summary of the method: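 Decrease in cellular ATP, quantified by luciferase luminescence, reflects toxicity in normal human vascular endothelial HUV-EC-C cells given compound for 40 hr in complete culture medium. Values are AC50s from concentration-response curves.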

[11] = Cell Viability - SH-SY5Y (AID 544); settings: SH-SY5Y neuroblastoma cell viability; viability change, negative = cytotoxic: at 92.2 µM (top of the series); note: nearly all actives have a fitted effect of over 55% in size
Summary of the method: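 Cytotoxicity is scored as a concentration-dependent fall in intracellular ATP in human SH-SY5Y cells treated 40 hr in complete culture medium. Potency is expressed as AC50 from a Hill equation fit.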

[12] = Cell Viability - Renal Proximal Tubule (AID 545); settings: renal proximal tubule cells viability, primary cells of rat origin; series mostly up to 91.7 µM; note: nearly all actives have a fitted effect of over 40% in size
Summary of the method: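 Rat renal proximal tubule primary cells, 1000/well, exposed to compounds for 40 hr at 37 °C in complete medium; cellular ATP read by CellTiter-Glo luminescence. AC50 from concentration-response fitted with standard Hill equation.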

[13] = Cell Viability - Mesenchymal (AID 546); settings: mesenchymal cells viability, qHTS; series mostly up to 91.7 µM;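 note: cells exposed to compound for 40 hours before reading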
Summary of the method: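 Human kidney mesenchymal cells from normal renal glomeruli, 1000 cells/well, rested 5 hr at 37 °C, then treated 40 hr at 37 °C in complete medium. Cellular ATP read by CellTiter-Glo luminescence; AC50 from Hill-equation fits.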

[14] = Cellular Toxicity (caspase-3) Jurkat (AID 655); settings: Jurkat caspase-3 activation, luminescence; caspase-3 activation: at 92.2 µM (top of the series), DMSO = 0%, tamoxifen = 100%;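 note: cells exposed to compound for 16 h at 37 °C before reading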
Summary of the method: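 Jurkat cells (5000/well) in complete medium exposed 16 h at 37 C; caspase-3/7 activity read by Caspase-Glo luminescence after 20 min at room temperature. Normalized to DMSO and 100 uM tamoxifen; AC50 from Hill fits.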

[15] = Cellular Toxicity (caspase-3) HUV-EC-C (AID 656); settings: HUV-EC-C cells, caspase-3 activation (apoptosis), vehicle = 0, 100 µM tamoxifen = 100%; series mostly up to 92.2 µM
Summary of the method: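 HUV-EC-C cells (1000/well) in complete medium, compound-treated 16 h at 37 °C; caspase-3/7 activity read by Caspase-Glo 3/7 luminescence. Normalized to DMSO (basal) and 100 uM tamoxifen (100%); AC50 from Hill-equation concentration-response fits.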

[16] = Cellular Toxicity (caspase-3) SHSY5Y (AID 657); settings: SH-SY5Y caspase-3 activation, DMSO zero, 10 µM staurosporine = 100%; series mostly up to 91.7 µM
Summary of the method: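 SH-SY5Y human neuroblastoma cells, 1500/well, exposed to compound for 16 hours at 37 °C in complete medium. Caspase-3/7 activity read by Caspase-Glo luminescence after 1 hr at room temperature, normalized to DMSO and 10 uM staurosporine; AC50 from Hill fit.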

[17] = Cellular Toxicity (caspase-3) BJ (AID 658); settings: BJ fibroblasts, luminescence, normalized: DMSO 0%, staurosporine 100%; series mostly up to 91.7 µM
Summary of the method: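 BJ human foreskin fibroblasts, 1000 cells/well, treated 16 hours at 37 °C in complete medium; caspase 3/7 activity by Caspase-Glo luminescence after 1 hr at room temperature. Normalized to DMSO and 10 uM staurosporine; AC50 from Hill fits.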

[18] = Cellular Toxicity (caspase-3) MRC-5 (AID 659); settings: MRC-5 cells, luminescence, normalized: DMSO 0%, 10 µM staurosporine 100%; series mostly up to 91.7 µM
Summary of the method: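 MRC-5 human normal lung fibroblasts, 1500 cells/well, treated 16 h at 37 °C in complete medium. Caspase 3/7 measured by Caspase-Glo luminescence after 1 h at room temperature. Normalized to DMSO and 10 uM staurosporine; AC50 from Hill fit.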

[19] = Cell Viability - H-4-II-E (AID 543); settings: H-4-II-E rat hepatoma viability; series mostly up to 92.2 µM; note: % is set by controls: 0 for no effect and ±100 for the full control effect; nearly all actives have a fitted effect of over 35% in size
Summary of the method: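 Here, cytotoxicity is measured in the rat hepatoma line H-4-II-E as loss of intracellular ATP after 40 hr compound treatment, detected by luciferase luminescence.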

[20] = Cellular Toxicity (caspase-3) HepG2 (AID 654); settings: HepG2 caspase-3 activation, luminescence; series mostly up to 92.2 µM;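 note: cells exposed to compound for 16 hours before reading; 0% = DMSO alone and 100% = caspase signal from 100 µM tamoxifen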
Summary of the method: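 qHTS, HepG2, 1500 cells/well, complete medium; cpd 16 h 37 °C; Caspase-Glo 3/7, 20 min RT; lum. Norm: DMSO vs 100 uM tamoxifen; AC50 Hill fit.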

c1ccc(Oc2ccccc2)cc1
inactive: Potency [1] > 92 µM | Potency [2] > 92 µM | Potency [3] > 92 µM | Potency [4] > 92 µM | Potency [5] > 92 µM | Potency [6] > 92 µM | outcome [7] | activity change, negative = cytotoxicity [8] -0.0485% | Potency [9] | Potency [10] | Potency [11] | Potency [12] | Potency [13] | caspase-3 activation [14] 0.819% | outcome [15] | outcome [16] | outcome [17] | outcome [18]

CCC(C)O (stereo not given)
inactive: Potency [1] > 92 µM | Potency [2] > 92 µM | Potency [3] > 92 µM | Potency [4] > 92 µM | Potency [5] > 92 µM | Potency [6] > 92 µM | outcome [7] | activity change, negative = cytotoxicity [8] -8.95% | Potency [9] | Potency [10] | Potency [19] | Potency [12] | Potency [13] | Potency [20] | caspase-3 activation [14] 0.184% | outcome [15] | outcome [16] | outcome [17] | outcome [18]

CCNc1cc(O)ccc1C
inactive: Potency [1] > 92 µM | Potency [2] > 92 µM | Potency [3] > 92 µM | Potency [4] > 92 µM | Potency [5] > 92 µM | Potency [6] > 92 µM | outcome [7] | activity change, negative = cytotoxicity [8] 4.09% | Potency [9] | Potency [10] | Potency [19] | Potency [12] | Potency [13] | Potency [20] | outcome [15] | outcome [16] | outcome [17]

Cc1nc2ccc(Cl)cc2[nH]1
inactive: Potency [1] > 92 µM | Potency [2] > 92 µM | Potency [3] > 92 µM | Potency [4] > 92 µM | Potency [5] > 92 µM | Potency [6] > 92 µM | outcome [7] | activity change, negative = cytotoxicity [8] -5.91% | Potency [9] | Potency [10] | Potency [11] | Potency [12] | Potency [13] | Potency [20] | caspase-3 activation [14] 0.744% | outcome [15] | outcome [16] | outcome [17] | outcome [18]

CC(=O)OCCC(C)C
inactive: Potency [1] > 92 µM | Potency [2] > 92 µM | Potency [3] > 92 µM | Potency [4] > 92 µM | Potency [5] > 92 µM | Potency [6] > 92 µM | outcome [7] | activity change, negative = cytotoxicity [8] -1.72% | Potency [9] | Potency [10] | Potency [11] | Potency [12] | Potency [13] | Potency [20] | caspase-3 activation [14] 0.836% | outcome [15] | outcome [16] | outcome [17] | outcome [18]

Cc1ccc(Br)cc1
inactive: Potency [1] > 92 µM | Potency [2] > 92 µM | Potency [3] > 92 µM | Potency [4] > 92 µM | Potency [5] > 92 µM | Potency [6] > 92 µM | outcome [7] | activity change, negative = cytotoxicity [8] 6.22% | Potency [9] | Potency [10] | Potency [19] | Potency [12] | Potency [13] | Potency [20] | caspase-3 activation [14] 0.635% | outcome [15] | outcome [16] | outcome [17] | outcome [18]

COC(=O)CCCC(=O)OC
inactive: Potency [1] > 92 µM | Potency [2] > 92 µM | Potency [3] > 92 µM | Potency [4] > 92 µM | Potency [5] > 92 µM | Potency [6] > 92 µM | outcome [7] | activity change, negative = cytotoxicity [8] 3.33% | Potency [9] | Potency [10] | Potency [19] | Potency [12] | Potency [13] | Potency [20] | caspase-3 activation [14] 0.321% | outcome [15] | outcome [16] | outcome [17] | outcome [18]

CNc1ccccc1
inactive: Potency [1] > 92 µM | Potency [2] > 92 µM | Potency [3] > 92 µM | Potency [4] > 92 µM | Potency [5] > 92 µM | Potency [6] > 92 µM | outcome [7] | activity change, negative = cytotoxicity [8] -12.9% | Potency [9] | Potency [10] | Potency [11] | Potency [12] | Potency [13] | Potency [20] | caspase-3 activation [14] 1.08% | outcome [15] | outcome [16] | outcome [17] | outcome [18]

NC(=S)NNC(N)=S
inactive: Potency [1] > 92 µM | Potency [2] > 92 µM | Potency [3] > 92 µM | Potency [4] > 92 µM | Potency [5] > 92 µM | Potency [6] > 92 µM | outcome [7] | activity change, negative = cytotoxicity [8] 4.33% | Potency [9] | Potency [10] | Potency [19] | Potency [12] | Potency [13] | Potency [20] | outcome [15] | outcome [16] | outcome [17] | outcome [18]

Cc1cccc(C(=O)O)c1[N+](=O)[O-]
inactive: Potency [1] > 92 µM | Potency [2] > 92 µM | Potency [3] > 92 µM | Potency [4] > 92 µM | Potency [5] > 92 µM | Potency [6] > 92 µM | outcome [7] | activity change, negative = cytotoxicity [8] 8.99% | Potency [9] | Potency [10] | Potency [11] | Potency [12] | Potency [13] | Potency [20] | caspase-3 activation [14] 0.0965% | outcome [15] | outcome [16] | outcome [17] | outcome [18]

Cc1ccc(CO)cc1
inactive: Potency [1] > 92 µM | Potency [2] > 92 µM | Potency [3] > 92 µM | Potency [4] > 92 µM | Potency [5] > 92 µM | Potency [6] > 92 µM | outcome [7] | activity change, negative = cytotoxicity [8] -2.9% | Potency [9] | Potency [10] | Potency [11] | Potency [12] | Potency [13] | Potency [20] | caspase-3 activation [14] 2.2% | outcome [15] | outcome [16] | outcome [17] | outcome [18]
